In PubChem BioAssay (NCATS):
Records with an inconclusive call do not appear. Active and inactive are the calls of the source. The call rests on the fitted dose curve; in most records, active means well fitted curve in the direction sought with a large enough effect; inconclusive means small, poorly fitted or top-dose-only effect, or another doubt; inactive means no such curve, though single readings can be large; an effect the other way counts as inactive or inconclusive.

Tests used:
[1] = Quantitative High-Throughput drug screen in 47 multiple myeloma cell lines against the NCATS MIPE library collection: KHM11_PLB cell viability assay (AID 1918962); further: nearly all actives have a fitted effect of over 35% in size
Summary of the method: (§1)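 CellTiter-Glo luminescence (ATP) after 48 h compound exposure, 37C/5% CO2; 500 cells/well; MIPE 4.0 approved/investigational drugs pinned in; DMSO = 100%, media only = 0% viability.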

[2] = Quantitative High-Throughput drug screen in 47 multiple myeloma cell lines against the NCATS MIPE library collection: JIM3_ECACC cell viability assay (AID 1918963; further: nearly all actives have a fitted effect of over 35% in size)
Summary of the method: as §1

[3] = Quantitative High-Throughput drug screen in 47 multiple myeloma cell lines against the NCATS MIPE library collection: INA6_PLB cell viability assay (AID 1918965; further: nearly all actives have a fitted effect of over 55% in size)
Summary of the method: (§2)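 Myeloma cells (500 per well) were exposed to MIPE 4.0 compounds by pin transfer and incubated 48 hours at 37C, 5% CO2. Viability was read as ATP by CellTiter-Glo luminescence, normalised to DMSO (100%) and media-only (0%) wells.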

[4] = Quantitative High-Throughput drug screen in 47 multiple myeloma cell lines against the NCATS MIPE library collection: JJN3_DSMZ cell viability assay (AID 1918966; further: nearly all actives have a fitted effect of over 50% in size)
Summary of the method: (§3)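 Approved and investigational drugs from MIPE 4.0 were added by pin tool to 500 cells per well. After 48 hours at 37C, ATP-based CellTiter-Glo luminescence indicated remaining viability.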

[5] = Quantitative High-Throughput drug screen in 47 multiple myeloma cell lines against the NCATS MIPE library collection: H1112_PLB cell viability assay (AID 1918967; further: nearly all actives have a fitted effect of over 30% in size)
Summary of the method: as §3

[6] = Quantitative High-Throughput drug screen in 47 multiple myeloma cell lines against the NCATS MIPE library collection: Karpas25_ECACC cell viability assay (AID 1918968; further: nearly all actives have a fitted effect of over 35% in size)
Summary of the method: as §3

[7] = Quantitative High-Throughput drug screen in 47 multiple myeloma cell lines against the NCATS MIPE library collection: KMS12BM_JCRB cell viability assay (AID 1918971); further: nearly all actives have a fitted effect of over 35% in size
Summary of the method: (§4)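 We plated 500 myeloma cells per well, pinned in MIPE 4.0 compounds, and incubated for 48 hours at 37C. ATP was then quantified with CellTiter-Glo, with DMSO and media-only wells defining 100% and 0%.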

[8] = Quantitative High-Throughput drug screen in 47 multiple myeloma cell lines against the NCATS MIPE library collection: KMS20_JCRB cell viability assay (AID 1918973); further: nearly all actives have a fitted effect of over 45% in size
Summary of the method: as §3

[9] = Quantitative High-Throughput drug screen in 47 multiple myeloma cell lines against the NCATS MIPE library collection: KMS26_JCRB cell viability assay (AID 1918975); further: nearly all actives have a fitted effect of over 45% in size
Summary of the method: as §4

[10] = Quantitative High-Throughput drug screen in 47 multiple myeloma cell lines against the NCATS MIPE library collection: MOLP8_DSMZ cell viability assay (AID 1918977); further: nearly all actives have a fitted effect of over 45% in size
Summary of the method: (§5)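 Myeloma cells (500/well) treated with MIPE 4.0 compounds for 48 h at 37 °C, 5% CO2. Viability read as ATP via CellTiter-Glo luminescence after 5 min at RT; DMSO-only wells = 100%, media-only = 0% viability.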

[11] = Quantitative High-Throughput drug screen in 47 multiple myeloma cell lines against the NCATS MIPE library collection: NCIH929_DSMZ cell viability assay (AID 1918978); further: nearly all actives have a fitted effect of over 35% in size
Summary of the method: as §5

[12] = Quantitative High-Throughput drug screen in 47 multiple myeloma cell lines against the NCATS MIPE library collection: OCIMY1_PLB cell viability assay (AID 1918979); further: nearly all actives have a fitted effect of over 35% in size
Summary of the method: as §5

[13] = Quantitative High-Throughput drug screen in 47 multiple myeloma cell lines against the NCATS MIPE library collection: MM1S_ATCC cell viability assay (AID 1918980); further: nearly all actives have a fitted effect of over 45% in size
Summary of the method: as §5

[14] = Quantitative High-Throughput drug screen in 47 multiple myeloma cell lines against the NCATS MIPE library collection: MM1R_ATCC cell viability assay (AID 1918981); further: nearly all actives have a fitted effect of over 35% in size
Summary of the method: as §5

[15] = Quantitative High-Throughput drug screen in 47 multiple myeloma cell lines against the NCATS MIPE library collection: LP1_DSMZ cell viability assay (AID 1918982); further: nearly all actives have a fitted effect of over 35% in size
Summary of the method: as §5

[16] = Quantitative High-Throughput drug screen in 47 multiple myeloma cell lines against the NCATS MIPE library collection: KMS27_JCRB cell viability assay (AID 1918970); further: nearly all actives have a fitted effect of over 30% in size
Summary of the method: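 ATP-based viability (CellTiter-Glo luminescence) is measured in cells treated 48 h with approved and investigational drugs at 37 °C. Controls are DMSO-only wells for full viability and media-only wells for none.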

[17] = Quantitative High-Throughput drug screen in 47 multiple myeloma cell lines against the NCATS MIPE library collection: MMM1_PLB cell viability assay (AID 1918976); further: nearly all actives have a fitted effect of over 35% in size
Summary of the method: as §5

[18] = Quantitative High-Throughput drug screen in 47 multiple myeloma cell lines against the NCATS MIPE library collection: JIM1_ECACC cell viability assay (AID 1918964)
Summary of the method: as §3

[19] = Quantitative High-Throughput drug screen in 47 multiple myeloma cell lines against the NCATS MIPE library collection: KMS12PE_JCRB cell viability assay (AID 1918972); further: nearly all actives have a fitted effect of over 30% in size
Summary of the method: as §2

[20] = Quantitative High-Throughput drug screen in 47 multiple myeloma cell lines against the NCATS MIPE library collection: KMS21BM_JCRB cell viability assay (AID 1918974); settings: ATP luminescence, 48 h; viability: at 45.8 µM (top of the series) unless noted
Summary of the method: as §3
Potency means the concentration at half of the fitted maximal effect.

Row | SMILES | Potency [1] | Potency [2] | Potency [3] | Potency [4] | Potency [5] | Potency [6] | Potency [7] | Potency [8] | Potency [9] | Potency [10] | Potency [11] | Potency [12] | Potency [13] | Potency [14] | Potency [15] | Potency [16] | Potency [17] | Potency [18] | Potency [19] | Potency [20]
1 | CCOc1cc2ncc(C#N)c(Nc3ccc(F)c(Cl)c3)c2cc1NC(=O)C=CCN(C)C | 20.9 µM (active) | 18.7 µM (active) | 0.526 µM (active) | 9.35 µM (active) | 5.26 µM (active) | 0.662 µM (active) | 5.26 µM (active) | 4.69 µM (active) | 20.9 µM (active) | 20.9 µM (active) | 5.9 µM (active) | 18.7 µM (active) | 0.296 µM (active) | 4.18 µM (active) | 10.5 µM (active) |  |  |  |  | 
2 | CNC(=O)c1c(F)cccc1Nc1nc(Nc2cc3c(cc2OC)CCN3C(=O)CN(C)C)nc2[nH]ccc12 | 9.35 µM (active) | 0.105 µM (active) | 5.9 µM (active) | 6.62 µM (active) |  | 0.0935 µM (active) | 14.8 µM (active) | 0.118 µM (active) | 0.264 µM (active) | 7.43 µM (active) | 0.0833 µM (active) | 0.372 µM (active) |  | 0.0935 µM (active) |  | inactive | 0.0469 µM (active) |  |  | 
3 | O=C(Nc1nc2cccc(-c3ccc(CN4CCS(=O)(=O)CC4)cc3)n2n1)C1CC1 | 13.2 µM (active) | 18.7 µM (active) |  | 7.43 µM (active) | 23.5 µM (active) | 16.6 µM (active) | 7.43 µM (active) | 18.7 µM (active) | 13.2 µM (active) | 14.8 µM (active) |  | 23.5 µM (active) | 20.9 µM (active) | 14.8 µM (active) |  |  | 9.35 µM (active) | 5.9 µM (active) |  | 
4 | CC(C)c1nn(-c2c(Cl)cccc2Cl)c2nc(Cc3ccc(OCCO)cc3)[nH]c(=O)c12 | 0.148 µM (active) | 0.166 µM (active) | 0.0833 µM (active) | 0.0833 µM (active) |  | 0.0372 µM (active) | 0.0743 µM (active) | 0.166 µM (active) | 0.148 µM (active) | 0.132 µM (active) | 0.105 µM (active) | 0.235 µM (active) | 0.0418 µM (active) | 0.0418 µM (active) | 0.132 µM (active) | inactive | 0.148 µM (active) |  | inactive | inactive
5 | Cc1cc(CN2CCN(c3c(Br)cnc4nc(-c5ccc(N6CCN(C)CC6)cc5)[nH]c34)CC2)no1 | 5.26 µM (active) | 7.43 µM (active) | 2.64 µM (active) | 10.5 µM (active) | 10.5 µM (active) | 3.32 µM (active) | 18.7 µM (active) | 2.35 µM (active) | 7.43 µM (active) | 7.43 µM (active) | 2.35 µM (active) | 14.8 µM (active) | 5.9 µM (active) | 13.2 µM (active) |  | inactive | 23.5 µM (active) |  |  | 
6 | Cc1cc(Nc2cc(NC(=O)c3c(Cl)cccc3Cl)ccn2)nc(N)n1 | 8.33 µM (active) | 0.469 µM (active) | 0.935 µM (active) | 0.743 µM (active) | 1.05 µM (active) | 13.2 µM (active) | 18.7 µM (active) | 10.5 µM (active) | 16.6 µM (active) | 23.5 µM (active) |  |  | 0.209 µM (active) | 0.469 µM (active) | 0.418 µM (active) | 0.264 µM (active) |  |  | 0.166 µM (active) | 0.418 µM (active)
7 | C[C@@]12O[C@@H](C[C@]1(O)CO)n1c3ccccc3c3c4c(c5c6ccccc6n2c5c31)CNC4=O | 0.0662 µM (active) | 0.526 µM (active) | 0.0743 µM (active) | 0.418 µM (active) | 1.48 µM (active) | 0.296 µM (active) | 1.48 µM (active) | 0.148 µM (active) | 5.9 µM (active) | 0.209 µM (active) | 0.469 µM (active) | 2.35 µM (active) | 1.05 µM (active) | 0.833 µM (active) |  |  | 3.32 µM (active) |  |  | 
8 | C[C@H]1C[C@@H]2[C@@H]([C@@H](O)C[C@@]3(C)[C@H]2CC[C@]3(O)C(=O)CO)[C@@]2(C)C=CC(=O)C=C12 | inactive | inactive |  |  |  | 0.105 µM (active) | inactive |  | inactive |  |  | inactive |  | inactive |  |  | inactive | inactive | inactive | 
9 | Fc1cc(-c2cccc3ncc(-c4cnn(C5CCNCC5)c4)nc23)cc(F)c1CN1CCOCC1 | 6.62 µM (active) | 16.6 µM (active) | 4.18 µM (active) | 16.6 µM (active) | 23.5 µM (active) | 7.43 µM (active) |  | 5.26 µM (active) | 26.4 µM (active) | 18.7 µM (active) | 8.33 µM (active) |  | 20.9 µM (active) | 20.9 µM (active) |  | 8.33 µM (active) |  |  | 6.62 µM (active) | 
10 | CC(C)(C)OC(=O)Nc1ccc(-c2cc(C(=O)NCCCCCCC(=O)NO)no2)cc1 | 5.9 µM (active) | 3.72 µM (active) | 0.469 µM (active) | 2.35 µM (active) | 3.72 µM (active) | 0.935 µM (active) | 1.66 µM (active) | 2.64 µM (active) | 3.72 µM (active) |  | 1.66 µM (active) |  | 2.35 µM (active) | 1.87 µM (active) |  |  |  |  | 0.935 µM (active) | 0.935 µM (active)
